# Test system: Plasmodium falciparum
# Experiment: GSK_TCMDC: Inhibition of Plasmodium falciparum 3D7 in whole red blood cells, using parasite LDH activity as an index of growth. Test compounds present at 2uM
# Format: functional
row,Structure (SMILES),Inhibition
1,O=C(/C=C/c1ccc(Cl)c(Cl)c1)NCCCCCN1CCC(c2c[nH]c3ccc(O)cc23)CC1,100%
2,Cc1cc(N(C)C)nc(Nc2ccc(NC(=O)CCc3ccccc3)cc2)n1,100%
3,Cl.O=c1cc(NCCCNCc2cc(Br)cs2)[nH]c2ccccc12,85%
4,Cc1ccc(NC(=O)Nc2ccc(Br)cc2)cc1OCCN(C)C,84%
5,O=C(CCC1CCCCC1=O)c1ccccc1 (stereo not given),91%
6,COc1ccc(Cl)cc1N1CCN(CCCNC(=O)c2ccc(-c3nc4cc(Cl)c(F)cc4[nH]3)cc2)CC1,100%
7,Cc1cc(F)ccc1Nc1nc(N(C)c2ccccc2)c2cccc(OCCO)c2n1,95%
8,COc1cc(CC2c3cc(O)c(Cl)cc3CCN2C)c(OC)cc1C.Cl (stereo not given),99%
9,CC1(C)CCC(C)(C)c2c1ccc(C1CCN(CCCCNC(=O)c3ccc(-c4ccc(Cl)cc4)cc3)CC1)c2O,100%
10,CN(C)CCCN1CCN(Cc2ccc(-c3ccc(-c4nc5ccccc5[nH]4)s3)cc2)CC1,100%
11,Cc1ccc(NC(C)C(=O)Nc2ccccc2)cc1S(=O)(=O)N1CCCCCC1 (stereo not given),99%
12,O=C(/C=C/c1ccc(Cl)c(Cl)c1)NCCCCCN1CCCN(C(=O)Nc2cc(Cl)cc(Cl)c2)CC1,96%
13,Cc1cc(N2CCCCC2)nc2ccc(NC(=O)c3cc(=O)c4ccccc4o3)cc12,98%
14,Cc1cccc2nc(-c3cccc(-c4cccc(CNCCN5CCNCC5)c4)c3)[nH]c12.O=C(O)C(F)(F)F,90%
15,O=C(NCCCCN1CCC(c2ccc(Br)cc2)CC1)c1ccc(NC(=O)c2ccc(Cl)cc2)cc1,100%
16,Cc1ccc(NCC(=O)Nc2ccc(F)c(Cl)c2)cc1S(=O)(=O)N1CCOCC1,98%
17,COc1cccc(Nc2nc(C)cc(Nc3cccc(C#N)c3)n2)c1,100%
18,CCOC(=O)c1ccc(N2CCN(CCCNC(=O)/C(=C/C=C/c3cc4cc(Cl)c(Cl)cc4[nH]3)OC)CC2)cc1,93%
19,Cc1cccc2nc(-c3ccc(-c4ccc(CNCc5cnn(-c6ccccc6)n5)cc4)s3)[nH]c12.O=C(O)C(F)(F)F,97%
20,Cc1ccnc(NC(c2ccc(Cl)c([N+](=O)[O-])c2)c2ccc3cccnc3c2O)c1 (stereo not given),89%

row,Structure (SMILES),Inhibition
1,CC(C(=O)N1CCCC1)N1CCN(C(c2ccccc2)c2ccccc2)CC1 (stereo not given),82%
2,O=C(C=Cc1ccc(Cl)c(Cl)c1)NCCCCCN1CCC(CCNC(=O)/C=C/c2ccccc2)CC1,97%
3,CCCC(C)Nc1nc(C)cc(NCCC(=O)Nc2ccc(OC)cc2)n1.O=C(O)C(F)(F)F (stereo not given),97%
4,CCCCCCCOc1ccc(NC(=O)Nc2ccc(Cn3ncc(N4CCCNCC4)c(Cl)c3=O)cc2)cc1.O=C(O)C(F)(F)F,87%
5,CCc1cn2c3c(cc(C(=O)N[C@@H](Cc4ccccc4)[C@H](O)CNC(C)C)cc13)N(C)S(=O)(=O)C2.O=CO,98%
6,CCCCCOc1c(CCC)cc(Cc2cnc(N)nc2N)cc1CCC,94%
7,CNCCNCc1ccc(-c2cccc(-c3nc4cc(F)ccc4[nH]3)c2)cc1.O=C(O)C(F)(F)F,93%
8,COc1ccc(CNCc2ccc(-c3ccc(-c4nc5cc(F)ccc5[nH]4)cc3)cc2)cc1.O=C(O)C(F)(F)F,99%
9,CC(CN1CCN(C)CC1)C(=O)Nc1cccc(-c2ccc(-c3nc4cc(C(F)(F)F)ccc4[nH]3)cc2)c1 (stereo not given),100%
10,NC1CCN(Cc2cccc(-c3ccc(-c4nc5ccccc5[nH]4)s3)c2)C1.O=C(O)C(F)(F)F (stereo not given),100%
11,CC(C)(CNC(=O)C1CCN(CC2CCCCC2)CC1)c1nc(-c2ccc(Cl)c(O)c2)c(-c2ccncc2)[nH]1.Cl,98%
12,Fc1ccccc1-c1cc(Nc2ccncc2)nc(-c2cccnc2)n1,100%
13,Cc1ccc(CNC(=O)c2ccc(CN3CCCN(Cc4ccsc4)CC3)cc2)cc1.O=C(O)C(F)(F)F,93%
14,Cc1ccc(NC(=O)c2ccc3ncccc3c2)cc1OC1CCN(C(C)C)C1.O=C(O)C(F)(F)F (stereo not given),95%
15,CCNC(=O)Nc1ccc(-c2ccc(-c3nc4cccc(C)c4[nH]3)s2)cc1,96%
16,CCN(CC)C(=O)C(=O)c1c[nH]c2ccc(Cl)cc12,96%
17,Cc1cc(C(=O)N[C@H]2CCN(Cc3ccc(OCCCN(C)C)cc3)C2)ccc1Br.O=C(O)C(F)(F)F,97%
18,CCCCN(CCCC)C(=O)CC(O)c1cc2c(Cl)cc(Cl)cc2c2cc(C(F)(F)F)ccc12 (stereo not given),92%
19,COc1ccc(OC)c2c1CCN(CCN1CCC(C(=O)Nc3ccc(C(=O)Nc4ccc(Cl)cc4)cc3)CC1)C2,100%
20,O=C(/C=C/c1ccsc1)N1CCC(CCN2CCC(c3c[nH]c4ccccc34)CC2)CC1,88%

# Test system: Plasmodium falciparum
# Experiment: GSK_TCMDC: Inhibition of Plasmodium falciparum Dd2 in whole red blood cells, using parasite LDH activity as an index of growth. Test compounds present at 2uM
# Format: functional
row,Structure (SMILES),Inhibition
1,O=C(/C=C/c1ccc(Cl)c(Cl)c1)NCCCCCN1CCC(c2c[nH]c3ccc(O)cc23)CC1,0%
2,Cc1cc(N(C)C)nc(Nc2ccc(NC(=O)CCc3ccccc3)cc2)n1,84%
3,Cl.O=c1cc(NCCCNCc2cc(Br)cs2)[nH]c2ccccc12,5%
4,Cc1ccc(NC(=O)Nc2ccc(Br)cc2)cc1OCCN(C)C,15%
5,O=C(CCC1CCCCC1=O)c1ccccc1 (stereo not given),3%
6,COc1ccc(Cl)cc1N1CCN(CCCNC(=O)c2ccc(-c3nc4cc(Cl)c(F)cc4[nH]3)cc2)CC1,98%
7,Cc1cc(F)ccc1Nc1nc(N(C)c2ccccc2)c2cccc(OCCO)c2n1,94%
8,COc1cc(CC2c3cc(O)c(Cl)cc3CCN2C)c(OC)cc1C.Cl (stereo not given),88%
9,CC1(C)CCC(C)(C)c2c1ccc(C1CCN(CCCCNC(=O)c3ccc(-c4ccc(Cl)cc4)cc3)CC1)c2O,72%
10,CN(C)CCCN1CCN(Cc2ccc(-c3ccc(-c4nc5ccccc5[nH]4)s3)cc2)CC1,100%
11,Cc1ccc(NC(C)C(=O)Nc2ccccc2)cc1S(=O)(=O)N1CCCCCC1 (stereo not given),97%
12,O=C(/C=C/c1ccc(Cl)c(Cl)c1)NCCCCCN1CCCN(C(=O)Nc2cc(Cl)cc(Cl)c2)CC1,4%
13,Cc1cc(N2CCCCC2)nc2ccc(NC(=O)c3cc(=O)c4ccccc4o3)cc12,19%
14,Cc1cccc2nc(-c3cccc(-c4cccc(CNCCN5CCNCC5)c4)c3)[nH]c12.O=C(O)C(F)(F)F,0%
15,O=C(NCCCCN1CCC(c2ccc(Br)cc2)CC1)c1ccc(NC(=O)c2ccc(Cl)cc2)cc1,86%
16,Cc1ccc(NCC(=O)Nc2ccc(F)c(Cl)c2)cc1S(=O)(=O)N1CCOCC1,97%
17,COc1cccc(Nc2nc(C)cc(Nc3cccc(C#N)c3)n2)c1,92%
18,CCOC(=O)c1ccc(N2CCN(CCCNC(=O)/C(=C/C=C/c3cc4cc(Cl)c(Cl)cc4[nH]3)OC)CC2)cc1,72%
19,Cc1cccc2nc(-c3ccc(-c4ccc(CNCc5cnn(-c6ccccc6)n5)cc4)s3)[nH]c12.O=C(O)C(F)(F)F,48%
20,Cc1ccnc(NC(c2ccc(Cl)c([N+](=O)[O-])c2)c2ccc3cccnc3c2O)c1 (stereo not given),57%

row,Structure (SMILES),Inhibition
1,CC(C(=O)N1CCCC1)N1CCN(C(c2ccccc2)c2ccccc2)CC1 (stereo not given),56%
2,O=C(C=Cc1ccc(Cl)c(Cl)c1)NCCCCCN1CCC(CCNC(=O)/C=C/c2ccccc2)CC1,1%
3,CCCC(C)Nc1nc(C)cc(NCCC(=O)Nc2ccc(OC)cc2)n1.O=C(O)C(F)(F)F (stereo not given),2%
4,CCCCCCCOc1ccc(NC(=O)Nc2ccc(Cn3ncc(N4CCCNCC4)c(Cl)c3=O)cc2)cc1.O=C(O)C(F)(F)F,28%
5,CCc1cn2c3c(cc(C(=O)N[C@@H](Cc4ccccc4)[C@H](O)CNC(C)C)cc13)N(C)S(=O)(=O)C2.O=CO,98%
6,CCCCCOc1c(CCC)cc(Cc2cnc(N)nc2N)cc1CCC,0%
7,CNCCNCc1ccc(-c2cccc(-c3nc4cc(F)ccc4[nH]3)c2)cc1.O=C(O)C(F)(F)F,1%
8,COc1ccc(CNCc2ccc(-c3ccc(-c4nc5cc(F)ccc5[nH]4)cc3)cc2)cc1.O=C(O)C(F)(F)F,83%
9,CC(CN1CCN(C)CC1)C(=O)Nc1cccc(-c2ccc(-c3nc4cc(C(F)(F)F)ccc4[nH]3)cc2)c1 (stereo not given),98%
10,NC1CCN(Cc2cccc(-c3ccc(-c4nc5ccccc5[nH]4)s3)c2)C1.O=C(O)C(F)(F)F (stereo not given),62%
11,CC(C)(CNC(=O)C1CCN(CC2CCCCC2)CC1)c1nc(-c2ccc(Cl)c(O)c2)c(-c2ccncc2)[nH]1.Cl,31%
12,Fc1ccccc1-c1cc(Nc2ccncc2)nc(-c2cccnc2)n1,89%
13,Cc1ccc(CNC(=O)c2ccc(CN3CCCN(Cc4ccsc4)CC3)cc2)cc1.O=C(O)C(F)(F)F,0%
14,Cc1ccc(NC(=O)c2ccc3ncccc3c2)cc1OC1CCN(C(C)C)C1.O=C(O)C(F)(F)F (stereo not given),37%
15,CCNC(=O)Nc1ccc(-c2ccc(-c3nc4cccc(C)c4[nH]3)s2)cc1,13%
16,CCN(CC)C(=O)C(=O)c1c[nH]c2ccc(Cl)cc12,96%
17,Cc1cc(C(=O)N[C@H]2CCN(Cc3ccc(OCCCN(C)C)cc3)C2)ccc1Br.O=C(O)C(F)(F)F,62%
18,CCCCN(CCCC)C(=O)CC(O)c1cc2c(Cl)cc(Cl)cc2c2cc(C(F)(F)F)ccc12 (stereo not given),68%
19,COc1ccc(OC)c2c1CCN(CCN1CCC(C(=O)Nc3ccc(C(=O)Nc4ccc(Cl)cc4)cc3)CC1)C2,100%
20,O=C(/C=C/c1ccsc1)N1CCC(CCN2CCC(c3c[nH]c4ccccc34)CC2)CC1,24%
